{
  "source": "the supplement of paper PMC8728848",
  "binders": {"B1": {"name": "Cohesin-hDC-ASGPR (Homo sapiens) (protein)", "chain": "LDDLDAVRIKVDTVNAKPGDTVRIPVRFSGIPSKGIANCDFVYSYDPNVLEIIEIEPGDIIVDPNPDKSFDTAVYPDRKIIVFLFAEDSGTGAYAITKDGVFATIVAKVKEGAPNGLSVIKFVEVGGFANNDLVEQKTQFFDGGANVGDTTEPATPTTPVTTPTTTDDLDAASQNSKFQRDLVTLRTDFSNFTSNTVAEIQALTSQGSSLEETIASLKAEVEGFKQERQAGVSELQEHTTQKAHLGHCPHCPSVCVPVHSEMLLRVQQLVQDLKKLTCQVATLNNNASTEGTCCPVNWVEHQDSCYWFSHSGMSWAEAEKYCQLKNAHLVVINSREEQNFVQKYLGSAYTWMGLSDPEGAWKWVDGTDYATGFQNWKPGQPDDWQGHGLGGGEDCAHFHPDGRWNDDVCQRPYHWVCEAGLGQTSQESHHHHHH"}},
  "experiment_in_all_cases": "glycan array binding signal (z-score within array); higher = stronger binding",
  "conditions_in_all_cases": "glycan notation: IUPAC condensed, linker removed",
  "key": {"GalNAc4S6S(b1-4)GlcNAc": {"target": "GalNAc4S6S(b1-4)GlcNAc", "outline": "(§1)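 The binding signal is a Z-score computed within each array and averaged over linkers. Arrays of the same protein sequence at different concentrations or buffers were also averaged together. Data originate from 3228 arrays in the Consortium for Functional Glycomics database, kept only where the protein sequence was available.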"}, "[1]": {"target": "GlcNAc(a1-4)Gal(b1-4)GlcNAc(b1-3)Gal(b1-4)Glc", "outline": "as §1"}, "[2]": {"target": "GlcNAc(a1-4)Gal(b1-4)GlcNAc(b1-3)Gal(b1-4)[Fuc(a1-3)]GlcNAc(b1-3)Gal(b1-4)[Fuc(a1-3)]GlcNAc", "outline": "as §1"}, "[3]": {"target": "GlcNAc(a1-6)Gal(b1-4)GlcNAc", "outline": "as §1"}, "GlcNAc(b1-3)Fuc": {"target": "GlcNAc(b1-3)Fuc", "outline": "as §1"}, "[4]": {"target": "Kdn(a2-3)Gal(b1-4)[Fuc(a1-3)]GlcNAc", "outline": "as §1"}, "[5]": {"target": "Man(a1-2)Man(a1-6)[Man(a1-3)]Man(a1-6)[Man(a1-2)Man(a1-2)Man(a1-3)]Man", "outline": "as §1"}, "Neu5Ac(a2-3)Gal": {"target": "Neu5Ac(a2-3)Gal", "outline": "as §1"}, "[6]": {"target": "Neu5Ac(a2-3)Gal(b1-4)GlcNAc", "outline": "as §1"}, "[7]": {"target": "Neu5Ac(a2-3)Gal(b1-4)GlcNAc(b1-3)Gal(b1-4)GlcNAc(b1-3)[Neu5Ac(a2-3)Gal(b1-4)GlcNAc(b1-3)Gal(b1-4)GlcNAc(b1-6)]GalNAc", "outline": "as §1"}, "[8]": {"target": "Neu5Ac(a2-3)Gal(b1-4)GlcNAc(b1-3)[Neu5Ac(a2-3)Gal(b1-4)GlcNAc(b1-6)]GalNAc", "outline": "as §1"}, "[9]": {"target": "Neu5Ac(a2-3)Gal(b1-4)GlcNAc6S", "outline": "as §1"}, "[10]": {"target": "Neu5Ac(a2-3)Gal6S(b1-4)GlcNAc", "outline": "as §1"}, "[11]": {"target": "Neu5Ac(a2-3)[GalNAc(b1-4)]Gal(b1-4)Glc", "outline": "as §1"}, "[12]": {"target": "Neu5Ac(a2-3)[GalNAc(b1-4)]Gal(b1-4)GlcNAc(b1-3)GalNAc", "outline": "as §1"}, "[13]": {"target": "Neu5Ac(a2-6)Gal(b1-4)GlcNAc(b1-2)Man(a1-3)[Neu5Ac(a2-3)Gal(b1-4)GlcNAc(b1-2)Man(a1-6)]Man(b1-4)GlcNAc(b1-4)GlcNAc", "outline": "as §1"}, "[14]": {"target": "Neu5Ac(a2-6)Gal(b1-4)GlcNAc(b1-2)Man(a1-6)[GlcNAc(b1-2)Man(a1-3)]Man(b1-4)GlcNAc(b1-4)GlcNAc", "outline": "as §1"}, "[15]": {"target": "Neu5Ac(a2-8)Neu5Ac(a2-3)[Gal(b1-3)GalNAc(b1-4)]Gal(b1-4)Glc", "outline": "as §1"}, "[16]": {"target": "Neu5Ac(a2-8)Neu5Ac(a2-8)Neu5Ac(a2-8)Neu5Ac(a2-3)[GalNAc(b1-4)]Gal(b1-4)Glc", "outline": "as §1"}, "[17]": {"target": "Neu5Gc(a2-6)Gal(b1-4)GlcNAc", "outline": "as §1"}, "Neu5Gc(a2-6)GalNAc": {"target": "Neu5Gc(a2-6)GalNAc", "outline": "as §1"}},
  "note": "This excerpt belongs to a sample that is enriched for the strongest signals.",
  "data": [
    {"binder": "B1", "values": [
      {"measurement": "glycan array binding signal (z-score)", "setting": "GalNAc4S6S(b1-4)GlcNAc", "result": -0.516},
      {"measurement": "glycan array binding signal (z-score)", "setting": "[1]", "result": -0.508},
      {"measurement": "glycan array binding signal (z-score)", "setting": "[2]", "result": -0.444},
      {"measurement": "glycan array binding signal (z-score)", "setting": "[3]", "result": -0.439},
      {"measurement": "glycan array binding signal (z-score)", "setting": "GlcNAc(b1-3)Fuc", "result": -0.443},
      {"measurement": "glycan array binding signal (z-score)", "setting": "[4]", "result": -0.485},
      {"measurement": "glycan array binding signal (z-score)", "setting": "[5]", "result": -0.48},
      {"measurement": "glycan array binding signal (z-score)", "setting": "Neu5Ac(a2-3)Gal", "result": -0.335},
      {"measurement": "glycan array binding signal (z-score)", "setting": "[6]", "result": -0.453},
      {"measurement": "glycan array binding signal (z-score)", "setting": "[7]", "result": -0.339},
      {"measurement": "glycan array binding signal (z-score)", "setting": "[8]", "result": -0.495},
      {"measurement": "glycan array binding signal (z-score)", "setting": "[9]", "result": -0.518},
      {"measurement": "glycan array binding signal (z-score)", "setting": "[10]", "result": -0.517},
      {"measurement": "glycan array binding signal (z-score)", "setting": "[11]", "result": 2.91},
      {"measurement": "glycan array binding signal (z-score)", "setting": "[12]", "result": 1.83},
      {"measurement": "glycan array binding signal (z-score)", "setting": "[13]", "result": -0.471},
      {"measurement": "glycan array binding signal (z-score)", "setting": "[14]", "result": -0.387},
      {"measurement": "glycan array binding signal (z-score)", "setting": "[15]", "result": 3.87},
      {"measurement": "glycan array binding signal (z-score)", "setting": "[16]", "result": 2.95},
      {"measurement": "glycan array binding signal (z-score)", "setting": "[17]", "result": -0.392},
      {"measurement": "glycan array binding signal (z-score)", "setting": "Neu5Gc(a2-6)GalNAc", "result": 2.81}
    ]}
  ]
}
